Screens: PubChem BioAssay, several laboratories
Only some compounds are listed: those with a hit (about 4.3% of all), similar ones and a draw of the others.
CF NFkB block = inhibitors of cystic fibrosis induced NF-kB | KKLEB NF-kB-GFP reporter, PAF-induced, GFP fluorescence overnight | inhibition, % at 5 µM | actives 0.86% (n = 360,000) | AID 588850;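 active means at least 50% inhibition at 5 µM, scaled per plate between neutral and stimulator controls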;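 further: PAF is a Pseudomonas aeruginosa culture filtrate used as stimulus; plate controls were PAF-stimulated DMSO wells for no effect and unstimulated DMSO wells for full effect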
MITF TRPM1 inh = reduces MITF-dependent TRPM1 promoter luciferase signal; SK-MEL-5 TRPM1 promoter luciferase, 24 h; inhibition, % at 12.5 µM; actives 0.83% (n = 330,000);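 active means mean inhibition across replicates of 60% or more, whatever share of single replicates reaches that level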
Peg3 prom inh = Peg3 promoter activity inhibition. inhibition, % at 20 µM. actives 1.7% (n = 360,000). HeLa PEG-Prom luciferase reporter, luminescence, overnight. AID 588405;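 active means inhibition of at least 50% at 20 µM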
HIF-2a block = inhibitors of HIF-2a; 786-0 RCC cells HIF-2a reporter, luciferase luminescence, overnight; inhibition, % at 18.8 µM; actives 0.72% (n = 360,000); AID 624352;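 active means inhibition of the luminescence signal of 40% or more relative to plate controls, in a single-dose primary screen at 18.75 µM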
CHOP inhibitor = inhibitors of CHOP induction in ER stress response | CHO-K1 CHOP-promoter luciferase, tunicamycin-induced, 15-18 h | inhibition, % at 10 µM | actives 3.8% (n = 220,000) | AID 2732;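 active means compounds that reduced the stress-induced luciferase reporter signal by more than about 70% of percent inhibition, limit read from the data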;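 further: 0% = tunicamycin plus vehicle and 100% = wells without tunicamycin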
KKLEB tox = counter-screen for CF NF-kB inhibitors: cytotoxicity; KKLEB CF airway cells viability, ATPlite luminescence, overnight; stronger effect = lower value; cells stimulated with P. aeruginosa culture filtrate; activity change (cytotoxicity), % at 5 µM; actives 0.36% (n = 360,000);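 active means corrected activity change at or below -50% at 5 µM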
* = called active by the depositor; . = no result shown; ! = repeats disagree.

SMILES	CF NFkB block	MITF TRPM1 inh	Peg3 prom inh	HIF-2a block	CHOP inhibitor	KKLEB tox
Cc1onc(-c2ccccc2)c1C(=O)OCC(=O)N1CCCCC1	-6.3	.	6.5	8.4	.	-10.1
Cc1ccc2c(Cl)c(Cc3ccccc3)c(=S)[nH]c2n1	3.8	10.8	17.7	6.6	.	0.2
N/C(=N\OC(=O)c1cccc(F)c1)c1ccccn1	-18.5	-15.8	-14.1	5.2	.	-5.5
CC1(C(=O)Nc2cccc(NS(C)(=O)=O)c2)Cc2c(-c3cccc(C(N)=O)c3)ccnc2O1 (configuration not stated)	8.2	.	-13.4	15.8	.	2.3
COc1ccc(C(=O)NC(=S)N2CC(C)OC(C)C2)cc1OC (configuration not stated)	-11.6	5.7	3.8	20.9	-1.7	10.8
O=C(O)c1cc(-c2ccccc2)n(-c2ccc(F)cc2)n1	-21.5	-4.2	78.2*	24.9	.	1.0
O=C(Nc1cc(C(=O)N2CCN(c3ccccc3O)CC2)ccc1Cl)c1cccs1	10.4	-12.0	10.9	-14.5	.	13.2
COCCn1c(N)c(N(Cc2ccccc2)C(=O)CSCC(=O)Nc2ccc(OC)cc2)c(=O)[nH]c1=O	-31.1	0.2	3.9	16.4	.	25.1
O=C(NC1CCCCC1)c1cc(N2C(=O)CCC2=O)ccc1Cl	-16.9	5.2	2.7	9.1	.	5.0
CCc1nc2ccc(C(=O)NCc3ccc(OC)cc3)cn2c1N(C)C(=O)Cc1ccccc1	2.9	.	6.0	-3.5	.	-6.6
COc1ccc(C(=O)/C=C/c2ccccc2)c(OC)c1	14.7	-29.4	68.0*	-120.7	-97.5	-20.4
Cn1c(NCc2ccco2)nc2c1c(=O)n(Cc1ccc(Br)cc1)c(=O)n2C	17.5	3.5	34.0	8.3	89.0*	12.0
CCOC(=O)c1sc2nc(C(C)C)c3c(c2c1N)CC(C)(C)OC3	15.1	-1.7	27.5	-0.7	70.2*	-1.8
N=c1n(CC(=O)c2ccc([N+](=O)[O-])cc2)c2ccccc2n1Cc1ccccc1Cl	5.2	79.1*	85.0*	9.3	35.3	-8.8
CCOC(=O)c1c(NC(=O)CSc2n[nH]c(CNc3ccccc3)n2)sc(C)c1C	12.0	3.5	32.3	31.0	91.3*	-10.5
O=c1c2cc(-c3ccccc3)sc2ncn1-n1cccc1	7.0	-95.5	-193.5	-212.1	-13.9	-12.0
CCN(CC)c1ccc(S(=O)(=O)N2CCOCC2)cc1NC(=O)c1cc(=O)c2ccccc2o1	40.1	9.4	61.7*	-1.8	43.7	-19.9
COc1ccc(C(=O)Nc2ccc3oc(-c4cccnc4)nc3c2)cc1OC	13.3	2.3	20.8	-4.7	-13.9	-13.3
O=C(NCC1CCCCC1)C1(CC2CC(c3cccc(Br)c3)=NO2)CCNCC1 (configuration not stated)	2.2	65.1*	99.1*	-29.9	.	-9.1
Cc1ccccc1Nc1c(-c2ccccn2)nc2ccccn12	-16.4	34.3	18.3	1.7	69.2	4.6
CCOc1ccc(-c2nnn(CC(=O)NCc3ccc(F)cc3)n2)cc1OCC	-3.2	10.9	13.1	11.2	81.0*	-3.2
CN1CCN(c2ncnc3c2ncn3[C@H]2CN(Cc3ccc(F)cc3)C[C@@H](CO)O2)CC1	-2.7	.	3.2	4.4	.	6.3
O=C(CC1C[C@H](C(=O)N2CCOCC2)[C@@]2(CCC3CCCC3)c3[nH]c4ccccc4c3CCN2C1=O)NCc1cccc(C(F)(F)F)c1 (some centres not stated)	34.7	52.3	90.2*	13.2	.	-34.8
CCN1C(=O)[C@H]2[C@@H](c3ccc(OC)cc3)N[C@]3(CCCN(Cc4ccc(F)cc4)C3=O)[C@H]2C1=O	-3.8	.	5.6	-0.3	.	2.1
COc1ccc(C(=O)/C=C/c2ccc(N3CCCCC3)c([N+](=O)[O-])c2)c(OC)c1	-7.7	3.7	38.9	40.6*	-12.8	3.8
SMILES	CF NFkB block	MITF TRPM1 inh	Peg3 prom inh	HIF-2a block	CHOP inhibitor	KKLEB tox
COc1ccc(C(c2nnnn2C2CCCC2)N2CCC(C)CC2)cc1 (configuration not stated)	15.5	-13.7	-11.3	-49.1	82.9*	-18.6
CCN(CC)c1ccc2c(Cl)cc(=O)oc2c1	.	.	.	.	93.8*	.
c1ccc2c(C[C@@H]3CNCCN3CC3CCCCC3)cccc2c1	11.2	-7.3	93.6*	8.1	.	-2.8
CCc1ccc(C2C(C#N)=C(N)Oc3cc(N)ccc32)cc1 (configuration not stated)	8.2	-5.2	50.4*	12.8	.	2.7
CN(C)CCCN(C(=O)c1ccc(Br)s1)c1nc2cc3c(cc2s1)OCO3	0.8	54.3	59.2*	-0.2	-31.3	-6.0
CCN(C(=O)c1cc2c(=O)[nH]c3ccc(C)cc3c2s1)c1ccccc1C	31.3	-18.1	4.9	16.4	96.0*	-14.4
COc1ccc(CC(=O)Nc2ccc(-c3noc(-c4ccc(Cl)cc4)n3)cc2)cc1	43.1	25.1	57.2*	-27.0	-22.2	-54.8*
CCOC(=O)N1CCN(C(=O)C[C@@H]2C[C@@]3(C(=O)OC)CC(C)(C)CC=C3N(Cc3ccccc3)C2=O)CC1	.	.	.	2.0	.	.
COc1cccc(/C=N/NC(=O)c2cc3cc([N+](=O)[O-])ccc3s2)c1O	-29.4	76.8*	83.7*	14.1	99.7*	-12.1
COCCN1C(=O)CS/C1=C(/C#N)C(=O)NCc1ccco1	10.3	9.4	-9.6	16.0	10.7	-1.5
Cn1nnnc1SCC(=O)Nc1ccc(Oc2ccccc2)cc1	-4.8	-12.0	-45.2	-66.5	74.8*	-3.0
O=C(N/N=C/c1cccn1-c1cccc(C(=O)O)c1)Nc1ccccc1	11.7	-6.8	-2.7	9.4	37.5	10.5
O=c1/c(=C\c2ccc(O)cc2)sc2nc(-c3ccccc3)c(-c3ccccc3)n12	26.6	9.4	0.9	-15.3	91.4*	2.1
O=C(Nc1nc(=O)c2ccccc2s1)c1ccc(Cl)cc1	3.6	-10.1	-216.0	-161.0	75.4*	10.1
N#C/C(=C\C=C\c1ccccc1)C(=O)NCc1ccco1	-18.2	2.0	52.7*	-2.3	-8.3	-2.4
CCCSc1nc2c(c(=O)[nH]c(=O)n2C)n1Cc1ccccc1	24.6	-0.3	22.5	14.3	.	-4.9
C=CCn1nnnc1SCC(=O)Nc1cccc(C(F)(F)F)c1	19.3	-0.3	8.3	-8.7	.	-14.8
O=C(CCCSc1nc2ccccc2[nH]1)N1CCN(c2ccc([N+](=O)[O-])cc2)CC1	2.2	22.2	19.0	29.3	73.1*	-8.0
c1ccc2c(c1)ncn2CCn1cnc2ccccc21	9.6	-3.4	-1.2	3.5	-7.8	-1.1
